The results in this text go back to paper PMC7862700, “An all-to-all approach to the identification of sequence-specific readers for epigenetic DNA modifications on cytosine”.

Experiment in all cases: DAPPL (digital affinity profiling via proximity ligation, sequencing); 10 mM Tris-HCl pH 7.5, 50 mM NaCl, 1 mM DTT, 4% glycerol, room temperature, 30 min; GST-TFs on glutathione beads, 16-mer random dsDNA library, 0.1% formaldehyde crosslink after washing; high values mean tight binding
Common to all, as to settings: protein: recombinant; tags: N-terminal GST; dsDNA, one strand shown

One assay concerns the target T1, ELK1 (Homo sapiens, UniProt P19419 1-428).
T1 sequence: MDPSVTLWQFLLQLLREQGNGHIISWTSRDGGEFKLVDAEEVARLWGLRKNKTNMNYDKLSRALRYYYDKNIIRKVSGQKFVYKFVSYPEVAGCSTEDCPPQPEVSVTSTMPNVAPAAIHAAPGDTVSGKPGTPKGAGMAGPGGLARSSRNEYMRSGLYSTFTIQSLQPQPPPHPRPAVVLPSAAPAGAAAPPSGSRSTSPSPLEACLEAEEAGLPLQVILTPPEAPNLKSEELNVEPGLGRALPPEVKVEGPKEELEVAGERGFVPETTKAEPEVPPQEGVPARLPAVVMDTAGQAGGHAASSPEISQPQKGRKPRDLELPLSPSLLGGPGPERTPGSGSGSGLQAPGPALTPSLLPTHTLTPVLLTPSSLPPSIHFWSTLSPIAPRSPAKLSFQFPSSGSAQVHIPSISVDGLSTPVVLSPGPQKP
An outline of the steps:
(§1)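 Sequencing on an Illumina NextSeq500 followed washing, crosslinking with 0.1% formaldehyde, proximity ligation (BsaI/T4 ligase, 1 h, 37 °C) and PCR amplification of pools that had been incubated for 30 min at room temperature with 200 nmole of a random double-stranded 16-mer DNA library in Tris/NaCl/DTT/glycerol buffer. Each pool held DNA-barcoded human transcription factors, expressed in yeast as GST fusions and captured on glutathione beads, plus a tag-only sample. Binding signal is a hexamer's read frequency for a factor divided by its frequency in the tag-only sample.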

A further assay addresses T2, ERG (Homo sapiens, UniProt P11308 1-479).
T2 sequence: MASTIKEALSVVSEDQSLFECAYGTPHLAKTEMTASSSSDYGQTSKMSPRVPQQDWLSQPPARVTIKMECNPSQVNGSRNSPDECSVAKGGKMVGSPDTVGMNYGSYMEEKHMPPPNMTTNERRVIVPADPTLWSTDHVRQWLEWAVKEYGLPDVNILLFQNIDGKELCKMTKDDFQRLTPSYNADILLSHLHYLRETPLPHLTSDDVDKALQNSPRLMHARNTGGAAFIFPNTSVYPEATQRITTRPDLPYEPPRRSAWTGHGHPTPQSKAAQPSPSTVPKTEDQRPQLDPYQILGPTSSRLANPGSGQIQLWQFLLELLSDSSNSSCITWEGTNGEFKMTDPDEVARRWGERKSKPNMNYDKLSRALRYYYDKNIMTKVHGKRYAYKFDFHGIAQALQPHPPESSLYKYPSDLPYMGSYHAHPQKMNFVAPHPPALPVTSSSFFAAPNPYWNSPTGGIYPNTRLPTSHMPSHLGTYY
In outline: as §1

The target in the next assay is ELF1 (Homo sapiens, UniProt P32519 1-619). In outline:
as §1

The target of the next assay is T3, EHF (Homo sapiens, UniProt Q9NZC4 1-300).
T3 sequence: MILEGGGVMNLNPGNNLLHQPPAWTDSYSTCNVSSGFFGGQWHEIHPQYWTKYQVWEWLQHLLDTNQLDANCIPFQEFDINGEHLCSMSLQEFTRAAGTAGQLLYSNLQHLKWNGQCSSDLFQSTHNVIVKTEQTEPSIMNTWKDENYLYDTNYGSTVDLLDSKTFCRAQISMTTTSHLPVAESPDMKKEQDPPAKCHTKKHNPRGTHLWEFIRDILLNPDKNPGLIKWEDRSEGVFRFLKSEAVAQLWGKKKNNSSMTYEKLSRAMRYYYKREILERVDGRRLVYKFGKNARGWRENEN
In outline:
as §1

The next assay deals with SPIB (Homo sapiens, UniProt Q01892 1-262). An outline of the steps: as §1
Another assay deals with ETV5 (Homo sapiens, UniProt P41161 1-510). In outline:
as §1

The target of another assay is T4, SPIC (Homo sapiens, UniProt Q8N5J4 1-248).
T4 sequence: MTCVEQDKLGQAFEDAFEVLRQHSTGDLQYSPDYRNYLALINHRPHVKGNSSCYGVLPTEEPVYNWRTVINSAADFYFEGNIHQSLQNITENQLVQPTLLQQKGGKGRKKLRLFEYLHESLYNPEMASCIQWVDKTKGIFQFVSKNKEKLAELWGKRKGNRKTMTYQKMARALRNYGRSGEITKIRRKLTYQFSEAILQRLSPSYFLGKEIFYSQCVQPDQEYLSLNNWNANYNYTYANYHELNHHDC
In outline: as §1

The next assay addresses T5, ELK4 (Homo sapiens, UniProt P28324-2 1-405).
T5 sequence: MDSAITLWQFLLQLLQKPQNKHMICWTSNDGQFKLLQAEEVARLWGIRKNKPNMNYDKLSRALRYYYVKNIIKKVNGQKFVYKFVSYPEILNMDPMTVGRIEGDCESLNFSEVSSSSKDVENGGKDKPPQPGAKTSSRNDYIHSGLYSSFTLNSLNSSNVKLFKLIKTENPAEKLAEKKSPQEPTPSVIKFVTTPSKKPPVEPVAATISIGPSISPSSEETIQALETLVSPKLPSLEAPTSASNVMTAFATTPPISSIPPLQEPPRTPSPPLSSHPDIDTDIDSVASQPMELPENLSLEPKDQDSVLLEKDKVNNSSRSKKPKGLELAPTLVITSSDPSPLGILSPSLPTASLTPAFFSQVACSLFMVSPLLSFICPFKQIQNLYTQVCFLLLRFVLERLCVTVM
An outline of the steps: as §1

A further assay concerns the target T6, ELF3 (Homo sapiens, UniProt P78545 1-371).
T6 sequence: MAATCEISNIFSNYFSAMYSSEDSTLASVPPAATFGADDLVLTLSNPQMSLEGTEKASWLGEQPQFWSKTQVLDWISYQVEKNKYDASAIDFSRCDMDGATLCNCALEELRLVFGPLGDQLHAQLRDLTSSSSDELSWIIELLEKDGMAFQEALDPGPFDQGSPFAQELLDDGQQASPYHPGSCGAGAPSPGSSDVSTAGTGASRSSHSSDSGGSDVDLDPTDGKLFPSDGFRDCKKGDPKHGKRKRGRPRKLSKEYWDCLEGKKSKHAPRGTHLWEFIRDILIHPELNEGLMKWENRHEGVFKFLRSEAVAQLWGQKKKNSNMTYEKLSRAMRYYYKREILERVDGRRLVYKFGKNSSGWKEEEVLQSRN
In outline: as §1

For a further assay, the target named is ETV1 (Homo sapiens, UniProt P50549 1-477). An outline of the steps:
as §1

For a further assay, the target named is T7, ERF (Homo sapiens, UniProt P50548 1-548).
T7 sequence: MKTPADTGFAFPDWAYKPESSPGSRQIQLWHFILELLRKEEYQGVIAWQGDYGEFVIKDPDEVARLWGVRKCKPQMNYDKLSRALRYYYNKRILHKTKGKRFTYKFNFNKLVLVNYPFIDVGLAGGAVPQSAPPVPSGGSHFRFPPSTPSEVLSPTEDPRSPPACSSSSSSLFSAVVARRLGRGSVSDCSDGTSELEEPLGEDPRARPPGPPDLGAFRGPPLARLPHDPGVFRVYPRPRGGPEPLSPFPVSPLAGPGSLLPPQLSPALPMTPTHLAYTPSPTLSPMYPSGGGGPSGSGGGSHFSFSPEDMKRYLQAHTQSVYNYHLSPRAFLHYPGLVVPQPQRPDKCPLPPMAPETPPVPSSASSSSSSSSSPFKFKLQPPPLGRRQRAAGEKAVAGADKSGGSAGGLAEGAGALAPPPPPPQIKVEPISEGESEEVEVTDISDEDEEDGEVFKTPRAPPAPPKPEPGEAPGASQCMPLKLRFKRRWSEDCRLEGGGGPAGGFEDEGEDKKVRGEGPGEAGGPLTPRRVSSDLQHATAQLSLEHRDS
In outline:
as §1

A further assay addresses T8, ETV3L (Homo sapiens, UniProt Q6ZN32 1-361).
T8 sequence: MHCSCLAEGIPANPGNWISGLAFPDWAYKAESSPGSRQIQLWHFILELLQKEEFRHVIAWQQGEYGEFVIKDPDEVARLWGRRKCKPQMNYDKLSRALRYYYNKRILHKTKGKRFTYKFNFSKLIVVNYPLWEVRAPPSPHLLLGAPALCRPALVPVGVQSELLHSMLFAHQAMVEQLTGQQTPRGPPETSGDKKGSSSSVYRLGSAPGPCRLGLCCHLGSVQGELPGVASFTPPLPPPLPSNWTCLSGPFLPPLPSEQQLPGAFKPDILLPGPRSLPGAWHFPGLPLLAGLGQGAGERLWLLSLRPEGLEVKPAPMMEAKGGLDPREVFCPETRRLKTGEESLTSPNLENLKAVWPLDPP
An outline of the steps: as §1

The next assay addresses T9, ETS2 (Homo sapiens, UniProt P15036 1-469).
T9 sequence: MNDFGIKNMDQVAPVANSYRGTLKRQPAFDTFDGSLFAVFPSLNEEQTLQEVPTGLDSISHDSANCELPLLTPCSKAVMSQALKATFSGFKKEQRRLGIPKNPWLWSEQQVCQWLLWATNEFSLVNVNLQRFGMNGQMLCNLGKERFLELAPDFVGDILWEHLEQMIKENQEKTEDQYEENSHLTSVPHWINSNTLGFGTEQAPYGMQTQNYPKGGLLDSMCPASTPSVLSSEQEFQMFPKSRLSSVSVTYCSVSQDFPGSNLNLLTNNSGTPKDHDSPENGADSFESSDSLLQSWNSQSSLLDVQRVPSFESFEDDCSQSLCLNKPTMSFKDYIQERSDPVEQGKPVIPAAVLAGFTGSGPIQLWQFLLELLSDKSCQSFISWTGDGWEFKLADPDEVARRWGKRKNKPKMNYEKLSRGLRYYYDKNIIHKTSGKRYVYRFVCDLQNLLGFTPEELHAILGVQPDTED
In outline: as §1

Another assay concerns the target T10, SPDEF (Homo sapiens, UniProt O95238 1-335).
T10 sequence: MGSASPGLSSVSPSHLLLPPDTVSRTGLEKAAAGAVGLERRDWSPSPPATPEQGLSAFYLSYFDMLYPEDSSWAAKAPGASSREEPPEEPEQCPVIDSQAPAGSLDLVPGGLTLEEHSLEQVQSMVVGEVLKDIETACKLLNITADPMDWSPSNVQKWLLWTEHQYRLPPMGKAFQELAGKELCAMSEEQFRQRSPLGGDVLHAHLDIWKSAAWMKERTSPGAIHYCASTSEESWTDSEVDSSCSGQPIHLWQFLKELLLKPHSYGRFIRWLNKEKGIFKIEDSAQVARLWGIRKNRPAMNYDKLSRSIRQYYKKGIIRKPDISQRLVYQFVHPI
In outline:
as §1

The target of a further assay is T11, ETV7 (Homo sapiens, UniProt Q9Y603 1-341).
T11 sequence: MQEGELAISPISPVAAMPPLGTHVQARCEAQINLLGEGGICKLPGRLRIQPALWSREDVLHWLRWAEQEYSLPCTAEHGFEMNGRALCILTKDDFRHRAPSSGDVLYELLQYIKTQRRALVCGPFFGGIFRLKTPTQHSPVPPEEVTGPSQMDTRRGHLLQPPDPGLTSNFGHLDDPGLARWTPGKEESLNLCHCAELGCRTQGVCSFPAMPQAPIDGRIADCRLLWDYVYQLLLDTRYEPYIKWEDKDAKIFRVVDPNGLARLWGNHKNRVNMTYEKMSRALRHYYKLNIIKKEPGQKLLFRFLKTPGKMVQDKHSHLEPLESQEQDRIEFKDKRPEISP
An outline of the steps:
as §1

A further assay addresses T12, ETV3 (Homo sapiens, UniProt P41162-2 1-143).
T12 sequence: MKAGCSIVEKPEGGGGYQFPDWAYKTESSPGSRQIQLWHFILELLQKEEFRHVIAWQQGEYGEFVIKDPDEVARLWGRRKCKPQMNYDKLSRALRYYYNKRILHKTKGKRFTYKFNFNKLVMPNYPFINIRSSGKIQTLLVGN
In outline: as §1

A further assay addresses ETV6 (Homo sapiens, UniProt P41212 1-452). In outline:
as §1

Sequence of ETV5 (P41161 whole entry): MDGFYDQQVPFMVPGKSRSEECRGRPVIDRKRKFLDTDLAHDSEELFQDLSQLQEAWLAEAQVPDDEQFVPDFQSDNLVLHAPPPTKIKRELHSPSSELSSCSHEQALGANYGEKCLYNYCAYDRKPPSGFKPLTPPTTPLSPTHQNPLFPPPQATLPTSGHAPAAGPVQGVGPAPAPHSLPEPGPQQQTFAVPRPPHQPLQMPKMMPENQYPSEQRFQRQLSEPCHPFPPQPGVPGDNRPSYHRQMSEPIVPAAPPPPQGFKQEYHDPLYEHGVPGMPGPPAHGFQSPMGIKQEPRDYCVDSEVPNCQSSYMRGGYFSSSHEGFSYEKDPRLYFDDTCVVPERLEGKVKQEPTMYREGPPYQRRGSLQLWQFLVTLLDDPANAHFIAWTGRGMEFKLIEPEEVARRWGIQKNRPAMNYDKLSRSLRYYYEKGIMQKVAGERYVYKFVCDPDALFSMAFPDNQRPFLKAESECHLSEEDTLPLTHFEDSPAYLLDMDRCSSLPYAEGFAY
Sequence of ETV6 (P41212 whole entry): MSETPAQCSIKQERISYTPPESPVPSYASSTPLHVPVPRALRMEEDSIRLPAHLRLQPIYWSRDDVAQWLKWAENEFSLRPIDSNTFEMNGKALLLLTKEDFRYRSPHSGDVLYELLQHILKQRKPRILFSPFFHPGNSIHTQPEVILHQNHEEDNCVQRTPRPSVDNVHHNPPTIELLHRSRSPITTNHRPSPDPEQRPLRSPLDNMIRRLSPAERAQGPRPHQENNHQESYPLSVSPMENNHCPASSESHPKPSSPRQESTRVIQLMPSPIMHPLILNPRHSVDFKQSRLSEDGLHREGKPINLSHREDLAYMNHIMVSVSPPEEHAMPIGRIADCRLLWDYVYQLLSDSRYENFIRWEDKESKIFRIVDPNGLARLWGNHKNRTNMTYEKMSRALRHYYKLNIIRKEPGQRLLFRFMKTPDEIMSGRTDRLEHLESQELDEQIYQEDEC
Sequence of SPIB (Q01892 whole entry): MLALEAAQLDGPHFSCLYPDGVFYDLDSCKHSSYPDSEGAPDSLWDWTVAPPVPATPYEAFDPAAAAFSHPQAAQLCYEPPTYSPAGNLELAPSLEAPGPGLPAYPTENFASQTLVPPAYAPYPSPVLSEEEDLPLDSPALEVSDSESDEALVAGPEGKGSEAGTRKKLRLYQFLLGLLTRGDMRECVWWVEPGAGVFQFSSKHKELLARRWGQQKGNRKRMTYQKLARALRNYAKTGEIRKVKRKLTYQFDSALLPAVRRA
Sequence of ETV1 (P50549 whole entry): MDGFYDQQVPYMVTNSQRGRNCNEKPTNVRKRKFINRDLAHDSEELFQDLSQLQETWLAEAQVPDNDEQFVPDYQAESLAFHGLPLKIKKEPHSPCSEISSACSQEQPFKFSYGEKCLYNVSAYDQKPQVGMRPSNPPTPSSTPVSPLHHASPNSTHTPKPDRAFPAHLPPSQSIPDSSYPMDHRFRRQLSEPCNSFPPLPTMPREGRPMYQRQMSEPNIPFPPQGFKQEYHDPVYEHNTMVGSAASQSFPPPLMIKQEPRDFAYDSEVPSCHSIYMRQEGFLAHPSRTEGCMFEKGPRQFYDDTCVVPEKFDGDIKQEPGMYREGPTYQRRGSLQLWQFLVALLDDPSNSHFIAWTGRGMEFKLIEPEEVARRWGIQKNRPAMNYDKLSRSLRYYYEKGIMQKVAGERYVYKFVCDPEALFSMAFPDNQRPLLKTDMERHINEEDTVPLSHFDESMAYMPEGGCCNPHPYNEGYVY
Sequence of ELF1 (P32519 whole entry): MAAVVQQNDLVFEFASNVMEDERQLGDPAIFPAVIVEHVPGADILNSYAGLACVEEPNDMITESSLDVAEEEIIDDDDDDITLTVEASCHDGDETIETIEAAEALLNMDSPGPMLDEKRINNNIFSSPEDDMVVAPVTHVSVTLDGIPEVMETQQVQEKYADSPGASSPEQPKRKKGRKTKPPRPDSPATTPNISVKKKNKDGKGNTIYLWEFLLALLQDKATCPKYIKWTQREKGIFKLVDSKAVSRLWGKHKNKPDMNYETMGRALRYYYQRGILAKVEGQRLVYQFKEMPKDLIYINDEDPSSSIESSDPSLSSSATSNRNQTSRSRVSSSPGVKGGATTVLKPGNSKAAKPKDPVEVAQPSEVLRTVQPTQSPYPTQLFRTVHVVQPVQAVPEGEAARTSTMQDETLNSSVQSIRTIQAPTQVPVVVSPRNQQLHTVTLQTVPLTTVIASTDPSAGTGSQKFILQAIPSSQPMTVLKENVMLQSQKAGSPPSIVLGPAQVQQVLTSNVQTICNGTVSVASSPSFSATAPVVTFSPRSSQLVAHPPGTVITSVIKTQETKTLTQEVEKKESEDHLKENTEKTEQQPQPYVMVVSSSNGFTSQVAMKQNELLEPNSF

For the sequence GGCTAT, the binding signal was 1.06 fold enrichment (6-mer frequency, TF over GST control) in the assay with ELK1; 1.07 fold enrichment (6-mer frequency, TF over GST control) with ERG; 1.02 fold enrichment (6-mer frequency, TF over GST control) with ELF1; 1.12 fold enrichment (6-mer frequency, TF over GST control) in the assay with EHF; 1.02 fold enrichment (6-mer frequency, TF over GST control) with SPIB; 1 fold enrichment (6-mer frequency, TF over GST control) with ETV5. Further, the binding signal with SPIC was 1.03 fold enrichment (6-mer frequency, TF over GST control); with ELK4 it was 1.15 fold enrichment (6-mer frequency, TF over GST control); with ELF3, 1.01 fold enrichment (6-mer frequency, TF over GST control); with ETV1, 1.07 fold enrichment (6-mer frequency, TF over GST control); with ERF, 1.06 fold enrichment (6-mer frequency, TF over GST control); with ETV3L, 1.07 fold enrichment (6-mer frequency, TF over GST control). The binding signal is 1.02 fold enrichment (6-mer frequency, TF over GST control) in the assay with ETS2; 1.05 fold enrichment (6-mer frequency, TF over GST control) with SPDEF; 1.12 fold enrichment (6-mer frequency, TF over GST control) in the assay with ETV7; 1.06 fold enrichment (6-mer frequency, TF over GST control) in the assay with ETV3; 1.03 fold enrichment (6-mer frequency, TF over GST control) with ETV6.

For the sequence CGAGGT, the binding signal was 1.01 fold enrichment (6-mer frequency, TF over GST control) with ETV5; 1.06 fold enrichment (6-mer frequency, TF over GST control) in the assay with ELK4; 1.02 fold enrichment (6-mer frequency, TF over GST control) with ETV7.
